Hits are enriched below; roughly 19% of the tested compounds scored in any of these assays.
IL1B secr inh: inhibitors of inflammasome signaling (IL-1 beta secretion) | THP-1 LPS/ATP IL-1B secretion, AlphaLISA, 16 h; stronger effect = lower value | activity change, % at 57.5 µM | hit rate 4.7% among 360,000; in the data active = activity change below about -50%; inconclusive = mostly about -30% to -49%; note: % is set by controls: 0 for no effect and ±100 for the full control effect
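THP-1 cells pretreated 1 hr with compounds (up to 57.5 uM final), then stimulated with LPS (250 ng/mL final) plus ATP (1.25 mM final); secreted IL-1B measured by AlphaLISA after 16 hr, decreased signal indicating inhibition.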
TDP1 cell noCPT: qHTS for Inhibitors of human tyrosyl-DNA phosphodiesterase 1 (TDP1): qHTS in cells in absence of CPT. DT40 Tdp1-/- hTDP1 cells, no CPT, ATP luminescence, 48 h. Potency, µM (highest dose often 46.2 µM), inactives show at the highest dose activity change, negative = growth inhibition, usual class: inhibitors. hit rate 15% among 420,000; note: potency is the fitted concentration of half-maximal effect; % is set by controls: 0 for no effect and ±100 for the full control effect; nearly all actives have a fitted effect of over 55% in size
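No-CPT arm: Tdp1-/-;hTDP1 DT40 cells (400/well) plus compounds, incubated ≥48 hr at 37 °C. Readout CellTiter-Glo luminescence.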
ASM inhibitor: human S-ASM enzyme inhibition | P17405 | placental ASM, HMU-PC fluorogenic substrate, 60 min | Potency, µM (titrated, usually from 57.5 µM), inactives show at the highest dose activity change, negative = inhibition, usual class: inhibitors | hit rate 0.006% among 340,000 | AID 504937; note: potency is the fitted concentration of half-maximal effect
Target sequence (P17405 47-631 limits assumed): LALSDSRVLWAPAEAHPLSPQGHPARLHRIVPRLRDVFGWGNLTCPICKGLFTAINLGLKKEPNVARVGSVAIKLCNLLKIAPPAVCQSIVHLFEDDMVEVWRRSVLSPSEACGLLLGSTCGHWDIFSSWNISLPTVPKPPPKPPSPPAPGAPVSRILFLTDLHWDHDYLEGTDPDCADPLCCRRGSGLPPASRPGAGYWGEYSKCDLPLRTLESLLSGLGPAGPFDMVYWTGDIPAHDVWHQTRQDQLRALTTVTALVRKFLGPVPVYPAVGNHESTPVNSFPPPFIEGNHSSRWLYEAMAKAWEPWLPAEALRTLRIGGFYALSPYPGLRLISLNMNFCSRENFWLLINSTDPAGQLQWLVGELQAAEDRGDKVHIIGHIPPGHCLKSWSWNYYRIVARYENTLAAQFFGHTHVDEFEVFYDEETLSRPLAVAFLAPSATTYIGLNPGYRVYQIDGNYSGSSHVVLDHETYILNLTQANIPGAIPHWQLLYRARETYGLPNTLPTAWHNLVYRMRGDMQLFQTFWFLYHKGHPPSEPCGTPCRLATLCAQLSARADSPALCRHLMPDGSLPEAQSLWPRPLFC
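HMU-PC0 cleavage (9 uM final) by human placental ASM, 60 min at 37 °C following 10 min compound exposure at RT; stopped at pH 10, fluorescence Ex 386/Em 447 nm.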
HepG2 viability: HepG2 cytotoxicity, counter-screen for TGF-b inhibitors | hit rate 0.76% among 410,000 | HepG2 CAGA-GFP viability, ATP luminescence, 18 h | AID 588856 | Potency, µM (highest dose often 46.1 µM), without a hit: at the top dose activity change, negative = cytotoxicity, hits mostly cytotoxic; note: potency is the fitted concentration of half-maximal effect
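HepG2 CAGA-GFP cells (1000/well, DMEM with 1% FBS) received compound, then TGF-beta at 500 pg/mL final, and were incubated 18 hours at 37 degrees C. Viability was read by CellTiter-Glo luminescence. Media-only wells were set as complete cell-killing and DMSO as no toxicity.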
TGFb SMAD3 inh: blocks TGF-b signaling; HepG2 CAGA-GFP TGF-b/SMAD3 reporter, GFP fluorescence, 18 h; TGF-beta stimulated, 500 pg/mL final; Potency, µM (top dose mostly 46.1 µM), without a hit: at the highest dose activity, negative = inhibition, most hits filed as inhibitors; hit rate 1.2% among 410,000; note: potency is the fitted concentration of half-maximal effect; % is set by controls: 0 for no effect and ±100 for the full control effect; nearly all actives have a fitted effect of over 65% in size
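Read-out: total well GFP (ex488/em500-530) summed from mean per-cell fluorescence. Cells: HEPG2 CAGA-GFP, 1% FBS DMEM, 18 h at 37 degrees C with 500 pg/mL final TGF-beta. Unstimulated wells served as the full-inhibition control; stimulated DMSO wells = 0%.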
TDP1 cell CPT: DT40-hTDP1 cell growth loss with CPT; hit rate 12% among 420,000; chicken DT40 Tdp1-/-;hTDP1 cells + 20 nM CPT, ATP luminescence, 48 h; Potency, µM (top dose mostly 46.2 µM), without a hit: at the top dose activity change, negative = growth inhibition, most hits filed as inhibitors; note: potency is the fitted concentration of half-maximal effect; % is set by controls: 0 for no effect and ±100 for the full control effect; nearly all actives have a fitted effect of over 55% in size
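Chicken DT40 Tdp1-/- cells stably complemented with human TDP1 were seeded at 400 cells/well in medium containing 20 nM camptothecin, exposed to pin-transferred compounds, and grown at 37 °C for at least 48 hr. Viability was read as ATP luminescence.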
Numbers without * were called inactive; ? = inconclusive; nt = no result given. Unless noted, calls come from the whole dose curve; as a rule, active = well fitted curve in the direction sought with a large enough effect; inconclusive = small, poorly fitted or top-dose-only effect, or another doubt; inactive = no such curve, though single readings can be large; an effect the other way counts as inactive or inconclusive.

SMILES | IL1B secr inh | TDP1 cell noCPT | ASM inhibitor | HepG2 viability | TGFb SMAD3 inh | TDP1 cell CPT
O=C(NCCN1C(=O)S/C(=C/c2cccnc2)C1=O)c1cccs1 | ? | ? | 2% | -19% | 9% | ?
Cc1nc2ccc(NC(=O)c3cccc(S(=O)(=O)N(C)c4ccccc4)c3)cc2s1 | 37 | 6.5µM* | -12% | 3% | ? | 3.7µM*
COc1ccc(-n2ncc(C(C)NS(=O)(=O)c3cc(C)sc3C)c2C)cc1 (stereo unspecified) | 25 | 16µM* | nt | -38% | -24% | ?
Cc1ccc(NC(=O)c2cc(=O)[nH]c3ccccc23)cc1 | -8 | 23% | -9% | -11% | -2% | -2%
COc1ccc2nc3sc(C(=O)N4CCN(C)CC4)cc3cc2c1 | -4 | -17% | 25% | 8.9µM* | -4% | -10%
COc1ccc(CNC(=O)Cn2c(=O)oc3cc(S(=O)(=O)N4CCC(C)CC4)ccc32)cc1 | nt | 8.2µM* | nt | -24% | ? | 8.2µM*
CCc1nnc2c(N3CCN(c4cccc(C(F)(F)F)c4)CC3)nc3ccccc3n12 | nt | 21µM* | nt | -16% | ? | 21µM*
CC(C)(C)n1nnnc1C(CCc1ccccc1)N1CCN(C/C=C/c2ccccc2)CC1 (stereo unspecified) | -27 | 15µM* | nt | -8% | ? | ?
CC1=CC(C)(C)Nc2ccc(OC(=O)C(C)N3C(=O)c4ccccc4C3=O)cc21 (stereo unspecified) | 0 | 2.6µM* | -6% | -99% | 18µM* | 2.1µM*
COc1ccc(C#Cc2cccc(-c3nc(C(=O)NCCCN4CCOCC4)cc4c3[C@H](CCO)N(S(=O)C(C)(C)C)C4)c2)cc1OC (stereo partly specified) | -27 | 23µM* | nt | -5% | -44% | ?
O=C(COc1ccccc1)N1CCN(c2nnc(-c3ccccc3)c3ccccc23)CC1 | -18 | 16µM* | 1% | -10% | -14% | 13µM*
O=C(NCC(=O)N1CCN(Cc2ccc3c(c2)OCO3)CC1)c1ccccc1F | 14 | -1% | 1% | 2% | 14% | 32%
O=C(NCCCN1CCN(c2ccccc2)CC1)c1ccc2nc(CCc3ccccc3)oc2c1 | nt | 4.6µM* | nt | -24% | -16% | 3.7µM*
COc1ccc(C(O)c2nc(-c3ccccc3C)cs2)cc1 (stereo unspecified) | 16 | ? | nt | -2% | 3% | ?
O=C1C(Cl)=C(N2CCCCCC2)C(=O)N1c1ccc(Cl)cc1 | 23 | ? | ? | -5% | ? | -7%
COC(=O)c1cccc(Nc2nc(-c3ccncc3)nc3ccccc23)c1 | 17 | ? | 2% | -7% | 11% | ?
CCc1ccc(-c2cc(N)n(-c3ccccc3)n2)cc1 | -22 | 0% | 2% | -16% | 8% | -18%
O=C1c2ccccc2C(=O)C1c1cc2ccccc2cn1 | nt | 7.1µM* | nt | 6% | 3% | 1.8µM*
O=C(Nc1sc2c(c1C(=O)Nc1ccccc1Cl)CCCC2)c1ccccc1F | nt | -10% | nt | 1% | -2% | -7%
O=C(O)c1cccnc1C(=O)N1CCc2c([nH]c3ccccc23)C1C(F)(F)F (stereo unspecified) | 8 | 1% | 1% | -5% | 2% | 12%
O=C(Nc1ccccc1)N1CC[C@@]2(CCCN(C(=O)c3ccncc3)C2)C1 | nt | 1% | nt | nt | nt | 17%
COc1ccc(-c2cn3nc(N4CCCC(C(=O)Nc5cc(C)cc(C)c5)C4)sc3n2)cc1 (stereo unspecified) | nt | 8.2µM* | nt | -13% | 0% | 8.2µM*
CCn1ccnc1CN(C)Cc1cn(-c2ccc(C)cc2)nc1-c1cccc(C)c1 | -249* | -108% | -5% | -81% | ? | ?
CC1CCN(C(=O)COC(=O)c2cccc(NS(=O)(=O)c3ccccc3)c2)CC1 | 21 | -21% | 6% | 11% | -4% | -7%
CN(C)S(=O)(=O)c1ccc(C(=O)Nc2c(C(=O)Nc3ccc(F)cc3)oc3ccccc23)cc1 | nt | ? | nt | -1% | 12% | -12%
SMILES | IL1B secr inh | TDP1 cell noCPT | ASM inhibitor | HepG2 viability | TGFb SMAD3 inh | TDP1 cell CPT
CCCCNC(=S)Nc1ccc(Cl)cc1 | -9 | 23µM* | 0% | -8% | 3% | ?
COc1ccc(OCCNC2CCCC2)cc1 | -23 | -23% | 4% | -1% | 11% | -16%
O=S(=O)(Cc1ncc(C(F)(F)F)cc1Cl)c1ccccc1 | 13 | ? | -2% | 11% | -12% | 23µM*
CC1CCC(NC(=O)c2[nH]c(C(F)(F)F)nc2-c2ccccc2)CC1 (stereo unspecified) | -7 | -26% | nt | 2% | -22% | -19%
Cc1ccccc1OCC(=O)Nc1ccccc1-c1ccccc1 | 37 | 6.5µM* | -4% | 1% | -11% | -16%
Cc1cc(NS(=O)(=O)c2ccc(NC(=O)Nc3cccc(C(F)(F)F)c3)cc2)no1 | 2 | -3% | -16% | -7% | 30% | 8%
Cc1cc(NCCCn2ccnc2)n2nc(-c3ccc(F)cc3)cc2n1 | -61* | -25% | 2% | -36% | -21% | -19%
CCC(=O)n1nc(-c2ccc(Cl)cc2)nc1NCc1ccccc1 | -17 | 16µM* | -1% | -4% | -5% | 15µM*
Cc1nn(C2CCS(=O)(=O)C2)c(C)c1CN(C)C(=O)c1ccc(F)cc1 (stereo unspecified) | 4 | -13% | nt | -27% | -12% | -4%
O=C(NC(=S)NNC(=O)[C@H]1C[C@@H]1c1ccccc1)c1ccc(F)cc1 | 67 | 13µM* | -5% | -5% | -22% | 15µM*
Cc1ccc(CN2CCSc3ccc(C(=O)NCc4ccccn4)cc32)cc1 | -2 | -16% | 419% | -68% | ? | ?
C#Cc1ccc([C@H]2C=C(C(=O)NCc3nc4ccccc4[nH]3)O[C@@H](OCC)[C@@H]2CCCO)cc1 | ? | ? | -1% | -2% | -14% | ?
COc1ccccc1NS(=O)(=O)NC(=O)c1cn(C)c2ccccc12 | 35 | 3% | 0% | 10% | 1% | -12%
O=S(=O)(CCSc1nc2ccccc2o1)c1nc2ccccc2s1 | -99* | 3.7µM* | -5% | -102% | ? | 4.1µM*
COc1ccc2c(c1)c1c(c(=O)n(-c3ccc(OC)c(OC)c3)c(=O)n1CC(=O)N1CCCC1)n2C | nt | -10% | nt | -12% | 2% | -10%
Cc1ccccc1CNC(=O)Nc1ccc2c(c1)N(C)C(=O)c1ccccc1S2 | nt | 16µM* | nt | -33% | 7.1µM* | 16µM*

From PubChem BioAssay
